Each structure is given as a SMILES string. In all, about 310,000 compounds went through this assay and about 3,900 (1.3%) were called active.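 How the source made its calls: active means compounds whose thallium flux B-score, printed positive for inhibition, exceeds three library SD while starting fluorescence stays within three; inactive means the rest.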 Shown is part of a subset that was picked to be rich in actives.

Potassium voltage-gated channel subfamily KQT member 1 (Homo sapiens), sequence (P51787 whole entry, looked up): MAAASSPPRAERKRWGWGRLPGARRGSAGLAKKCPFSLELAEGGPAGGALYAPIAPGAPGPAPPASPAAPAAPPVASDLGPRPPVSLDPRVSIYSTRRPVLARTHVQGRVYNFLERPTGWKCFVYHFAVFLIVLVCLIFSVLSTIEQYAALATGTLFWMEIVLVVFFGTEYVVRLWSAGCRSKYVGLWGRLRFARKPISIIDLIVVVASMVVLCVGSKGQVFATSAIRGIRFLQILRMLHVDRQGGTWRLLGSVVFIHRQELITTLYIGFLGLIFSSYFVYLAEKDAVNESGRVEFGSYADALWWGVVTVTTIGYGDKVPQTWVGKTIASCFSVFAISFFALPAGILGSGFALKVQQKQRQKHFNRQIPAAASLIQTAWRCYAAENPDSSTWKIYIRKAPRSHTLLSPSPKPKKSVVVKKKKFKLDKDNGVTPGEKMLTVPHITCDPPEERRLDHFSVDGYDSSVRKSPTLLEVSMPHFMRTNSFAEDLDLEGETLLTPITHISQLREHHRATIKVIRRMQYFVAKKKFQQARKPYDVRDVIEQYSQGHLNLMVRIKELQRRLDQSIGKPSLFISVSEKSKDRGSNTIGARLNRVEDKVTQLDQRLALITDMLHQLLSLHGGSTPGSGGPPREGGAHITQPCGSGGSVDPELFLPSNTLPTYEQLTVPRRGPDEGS

The test concerns the target Potassium voltage-gated channel subfamily KQT member 1 (Homo sapiens) (UniProt P51787). In words: inhibitors of human KCNQ1 channel, primary screen, cell-based, thallium flux, high-throughput (AID 2642).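 Further: channel opened by potassium depolarization with thallium stimulus after 20 min compound exposure.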 The conditions noted are these: CHO-K1 KCNQ1, FluxOR thallium flux fluorescence, at 10 µM; hits give high values.
Regarding `CC(C)(C)n1nnnc1C(c1cccs1)N(Cc1cccnc1)CC1CCCO1` (stereo not given), the B-score result is “inactive”.
The entry for `CCN1N=C(c2ccccc2)CCC1=O` is “inactive”.
On to `CC1CC(=S)Nc2ccccc2N1Cc1ccccc1` (stereo not given), for which the B-score entry is “inactive”.
For `CC(=O)NCCC(=O)Nc1nc(-c2ccc3c(c2)OCCO3)cs1`, the B-score entry is “inactive”.
Take `CCCC1CCC(=NNC(=S)NCCc2ccccc2)CC1` (stereo not given): the B-score was 7 (active).
Turning to `CCOC(=O)c1nc(C)n(-c2ccc(Cl)cc2Cl)n1`, the B-score entry is “inactive”.
Regarding `C=CCOC(=O)C1=C(C)NC(SCC(=O)OCC)=C(C#N)C1c1ccc(C)cc1` (stereo not given), the B-score was 6 (active).
For `Cc1cccc(N2CCN(C(=O)c3cccc(N4C(=O)C5C6C=CC(C6)C5C4=O)c3)CC2)c1C` (stereo not given) the value was “inactive”; for `Cc1cccc(NC(=O)c2cccnc2Cl)n1`, “inactive”; for `COc1ccccc1NC(=O)c1ccc(N2CC3CC(C2)c2cccc(=O)n2C3)c(NC(=O)c2cccnc2)c1` (stereo not given), “inactive”.
As to `CC(=O)Nc1ccc(NC(=O)c2ccc3c(c2)C(=O)N(c2ccccc2C)C3=O)cc1`, the B-score entry is “inactive”.
Consider `Cc1ccc2nc(-c3ccncc3)cc(C(=O)Nc3ccc(OC(F)F)cc3)c2c1`, for which the B-score entry was “inactive”.
For the compound `O=[N+]([O-])c1cc(Br)c(O)c(/C=N/Nc2nc3ccccc3s2)c1`, the B-score is 12 (active).
On to `COc1ccc(CCNC(=O)CCNS(=O)(=O)c2cc(Br)cnc2N)cc1OC`, for which the B-score result was “inactive”.
Regarding `COc1ccc(N2CCN(C(=O)c3cn(C)c4ccc(S(=O)(=O)N5CCOCC5)cc4c3=O)CC2)cc1`, the B-score entry was “inactive”.
With `CC1CCCC(N2CCN(C(=O)c3ccc(F)cc3)CC2)C1` (stereo not given), the B-score entry is “inactive”.
For `CCOC(=O)N1CCN(c2c(NCCCN3CCCC(C)C3)c(=O)c2=O)CC1` (stereo not given) the value was “inactive”.
For `CCCCOC(=O)Nc1nnc(CC(=O)NCc2ccccc2)s1` the value was “inactive”; for `O=S(=O)(NCCSc1ccccn1)c1ccc(Cl)cc1`, “inactive”; for `Cc1sc(NC(=O)c2ccc3ncsc3c2)c(C(N)=O)c1C`, “inactive”.
For the compound `O=C(Cn1nnc2ccccc2c1=O)Nc1cc(C(F)(F)F)ccc1N1CCOCC1`, the B-score entry is “inactive”.
Consider `N#Cc1c(/N=C/N2CCCC2)oc(-c2ccccc2)c1-c1ccccc1`, for which the B-score was 7 (active).
Take `CCc1nc2nc(C)c(NS(=O)(=O)c3ccc4c(c3)CCCC4)c(=O)n2[nH]1`: the B-score entry is “inactive”.
For `CCOC(=O)c1c(NC(=S)NC)sc2c1CCCC2` the value was “inactive”; for `N=c1c2c(-c3ccccc3)c(-c3ccccc3)n(Cc3ccccc3)c2ncn1CCCO`, 10 (active).
Take `Cc1ccc(NC2=C(Cl)C(=O)OC2OC(=O)c2ccccc2C)cc1` (stereo not given): the B-score entry is “inactive”.
For `NC(=O)c1ccc(NC(=O)COC(=O)c2c3c(nc4ccccc24)/C(=C\c2ccc4c(c2)OCO4)CCC3)cc1` the value was 7 (active).
As to `CCn1c(C)c(C)c2cc(C(=O)N3CCN(c4cccc(C)c4C)CC3)ccc21`, the B-score was 10 (active).
As to `CCc1cc(C(N)=O)c(NC(=O)c2ccc(OC)cc2)s1`, the B-score result was “inactive”.
Take `CCCc1cc(=S)n2c([nH]c3ccccc32)c1C#N`: the B-score is 8 (active).
For `CC(C)/C=N/NC(=O)c1cc(Br)ccc1O` the value was “inactive”; for `COc1ccc(C)cc1NC(=O)Nc1ccccc1SC`, “inactive”; for `COc1ccc(-c2cc(C(=O)Nc3ccccc3O)c3ccccc3n2)cc1`, “inactive”.
The entry for `Cn1nc(-c2ccccc2)c(CO)c1Sc1ccccc1` is “inactive”.
In the case of `CC(C)=CCc1c(O)c(CC=C(C)C)c2occ(-c3ccc(O)cc3)c(=O)c2c1O`, the B-score was 11 (active).
As to `C=CCn1nc(-c2ccccc2)c2c(C)onc2c1=O`, the B-score entry was “inactive”.
As for `CCC(=O)c1ccc(OCC(O)Cn2nc(C)c(C(C)=O)c2C)cc1` (stereo not given), the B-score result was “inactive”.
Turning to `C[n+]1ccc(/C=C/c2c[nH]c3ccccc23)cc1`, the B-score is 13 (active).
With `COc1ccc(CN(C)C(C)C(=O)NC2CCCc3ccccc32)cc1` (stereo not given), the B-score result was “inactive”.
For `S=C(Nc1cccnc1)Nc1ccccn1` the value was “inactive”; for `Cc1cccc(CNS(=O)(=O)c2ccc(-c3cnc(C4CC4)o3)cc2)c1`, “inactive”; for `Cc1ccccc1NC(=O)CNc1ccccc1N1CCCCC1`, “inactive”.
Turning to `CCOC(=O)c1c(NC(=O)C(C)Sc2c[nH]c3ccccc23)sc2c1CCC2` (stereo not given), the B-score is 12 (active).
With `Cc1ccc(OCC(=O)Nc2ccccc2C(=O)NC2CC2)cc1C`, the B-score result was “inactive”.
Regarding `O=C(Nc1nc2ccc([N+](=O)[O-])cc2s1)c1ccc(S(=O)(=O)N2CCCc3ccccc32)cc1`, the B-score was 9 (active).
For `CC1=C(C)CC(C(=O)NNC(=O)c2ccccc2O)C(C(=O)O)C1` (stereo not given), the B-score entry is “inactive”.
Take `CC(Oc1ccc(F)cc1)C(=O)Nc1cc(S(=O)(=O)N2CCOCC2)ccc1N1CCN(C)CC1` (stereo not given): the B-score result was “inactive”.
On to `COc1ccccc1C1SCCN1C(=O)c1ccc([N+](=O)[O-])cc1` (stereo not given), for which the B-score result is “inactive”.
Consider `COc1cc(C(=O)NCC(=O)N2CC=C(c3ccccc3)CC2)cc(OC)c1OC`, for which the B-score entry is “inactive”.
With `O=C(O)c1ccccc1-c1ccccc1C(=O)Nc1ccccc1Br`, the B-score result is “inactive”.
For the compound `Cc1ccc(S(=O)(=O)NC(=O)Nc2nc(-c3ccc(F)c(F)c3)cs2)cc1`, the B-score result is “inactive”.
For the compound `O=C(COC(=O)c1ccc(S(=O)(=O)N2CCc3ccccc3C2)cc1)NC(=O)NCc1ccco1`, the B-score entry was “inactive”.
`COc1ccc(C)cc1NC(=O)CCC(=O)Nc1nnc(C(F)(F)F)s1`: the B-score entry was “inactive”.
`CC(/C=C/c1ccco1)=N/NC(=O)C1COc2ccccc2O1` (stereo not given): the B-score entry is “inactive”.
As for `COc1ccc(C(=O)Nc2sc(C)c(C)c2CN2CCOCC2)cc1`, the B-score entry was “inactive”.
For the compound `O=C1C2C3C=CC(C4CC34)C2C(=O)N1c1nccs1` (stereo not given), the B-score result is “inactive”.
Turning to `C/C(=N\NC(=S)NC1CCCCC1)c1ccc(C)o1`, the B-score result is “inactive”.
As for `O=C(CCC(=O)c1cccs1)Nc1nc2ccccc2s1`, the B-score entry was “inactive”.
The figure for `COc1cc(/C=C(\C#N)c2nc3ccccc3[nH]2)ccc1O` is 9 (active); for `COCCNC(=O)C(c1ccc(O)cc1)N(C(=O)CCC(=O)Nc1nccs1)c1ccc(C)cc1` (stereo not given) it is “inactive”; for `Cc1ccc(-c2noc(CSc3nnc(-c4ccccc4)n3C)n2)cc1` it is “inactive”.
For `COC(=O)CNS(=O)(=O)c1ccc(OC)cc1`, the B-score entry was “inactive”.
In the case of `O=C(CN1C(=O)S/C(=C\c2ccccc2Cl)C1=O)NC1C=CS(=O)(=O)C1` (stereo not given), the B-score result was “inactive”.
Regarding `COC(=O)c1ccc(CN2CCCC(C(=O)Nc3cccc(-n4cnnn4)c3)C2)cc1` (stereo not given), the B-score result was “inactive”.
With `Cc1nnc(SCC(=O)Nc2ncc3c(n2)CC(C)(C)CC3=O)s1`, the B-score result is “inactive”.

These data come from PubChem BioAssay AID2642 (Johns Hopkins Ion Channel Center, 2010).
